# Experiments:
# Details in all cases: concentration: 1 μM, replicates: in singlicate; n = 1
# [1] = tested on: T1, ASK2
# T1 construct: gene MAP3K6
# [2] = tested on: AURKA
# [3] = tested on: AURKB
# [4] = tested on: AURKC
# [5] = tested on: AXL
# [6] = tested on: T2, BIKE
# T2 construct: gene BMP2K
# [7] = tested on: BLK
# [8] = tested on: BMPR1A
# [9] = tested on: BMPR1B
# [10] = tested on: BMPR2
# 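Note: KINOMEscan kinase panel screen.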
smiles,measurement,setting,value
CCn1c(-c2nonc2N)nc2c(C#CC(C)(C)O)nc(OC[C@H](N)c3ccccc3)cc21 [GSK943949],%Inh,[1],0%
same,%Inh,[2],37%
same,%Inh,[3],0%
same,%Inh,[4],4%
same,%Inh,[5],13%
same,%Inh,[6],19%
same,%Inh,[7],0%
same,%Inh,[8],0%
same,%Inh,[9],9%
same,%Inh,[10],1%
COc1ccc(Nc2nccc(N3CCC(NC(=O)Nc4cccc(OC)c4)C3)n2)cc1 (centres unmarked) [GSK1379742],%Inh,[1],13%
same,%Inh,[2],0%
same,%Inh,[3],53%
same,%Inh,[4],10%
same,%Inh,[5],0%
same,%Inh,[6],13%
same,%Inh,[7],37%
same,%Inh,[8],0%
same,%Inh,[9],0%
same,%Inh,[10],12%
COc1cccc(C(=O)Nc2cccc(Oc3ccc4nc(NC(=O)C5CC5)cn4n3)c2)c1,%Inh,[1],0%
same,%Inh,[2],55%
same,%Inh,[3],81%
same,%Inh,[4],74%
same,%Inh,[5],65%
same,%Inh,[6],18%
same,%Inh,[7],95.3%
same,%Inh,[8],10%
same,%Inh,[9],13%
same,%Inh,[10],0%
Clc1ccc(-c2nn3ncccc3c2-c2ccnc(Nc3ccc4c(c3)OCCO4)n2)cc1 [GW829116],%Inh,[1],0%
same,%Inh,[2],18%
same,%Inh,[3],0%
same,%Inh,[4],0%
same,%Inh,[5],0%
same,%Inh,[6],0%
same,%Inh,[7],48%
same,%Inh,[8],0%
same,%Inh,[9],0%
same,%Inh,[10],0%
Cn1cc(-c2ccc3c(c2)CCN3C(=O)Cc2cccc(Cl)c2)c2c(N)ncnc21 [GSK2606590],%Inh,[1],19%
same,%Inh,[2],23%
same,%Inh,[3],89%
same,%Inh,[4],65%
same,%Inh,[5],96.3%
same,%Inh,[6],18%
same,%Inh,[7],69%
same,%Inh,[8],0%
same,%Inh,[9],0%
same,%Inh,[10],4%
O=c1[nH]cc(-c2ccc(N3CCOCC3)cc2)c2sc(-c3cn[nH]c3)cc12 [GSK2276055],%Inh,[1],13%
same,%Inh,[2],28%
same,%Inh,[3],21%
same,%Inh,[4],21%
same,%Inh,[5],0%
same,%Inh,[6],28%
same,%Inh,[7],0%
same,%Inh,[8],1%
same,%Inh,[9],0%
same,%Inh,[10],24%
Cc1ccc(F)c(C(=O)Nc2cccc(-c3nn4ccccc4c3-c3ccnc(Nc4cccc(F)c4)n3)c2)c1F [GSK361061],%Inh,[1],27%
same,%Inh,[2],29%
same,%Inh,[3],4%
same,%Inh,[4],59%
same,%Inh,[5],56%
same,%Inh,[6],35%
same,%Inh,[7],91.3%
same,%Inh,[8],10%
same,%Inh,[9],0%
same,%Inh,[10],8%
FC(F)(F)c1ccc(/C=C/c2cncnc2Nc2ccc3[nH]c(Cc4ccccc4)nc3c2)cc1 [GW709199],%Inh,[1],0%
same,%Inh,[2],0%
same,%Inh,[3],5%
same,%Inh,[4],0%
same,%Inh,[5],0%
same,%Inh,[6],0%
same,%Inh,[7],3%
same,%Inh,[8],4%
same,%Inh,[9],0%
same,%Inh,[10],0%
COc1cc(Nc2nccc(N3CCC(NC(=O)Nc4cccc(C(C)=O)c4)C3)n2)cc(OC)c1OC (centres unmarked) [GSK1379753],%Inh,[1],0%
same,%Inh,[2],83%
same,%Inh,[3],57%
same,%Inh,[4],77%
same,%Inh,[5],0%
same,%Inh,[6],74%
same,%Inh,[7],9%
same,%Inh,[8],0%
same,%Inh,[9],0%
same,%Inh,[10],9%
CC(=O)N1CCN(c2ccc(Nc3nccc(-c4sc(C(C)C)nc4-c4cccc(NS(=O)(=O)c5cccc(Cl)c5)c4)n3)cn2)CC1 [GSK1660437],%Inh,[1],2%
same,%Inh,[2],0%
same,%Inh,[3],0%
same,%Inh,[4],10%
same,%Inh,[5],68%
same,%Inh,[6],24%
same,%Inh,[7],91.4%
same,%Inh,[8],0%
same,%Inh,[9],97.1%
same,%Inh,[10],0%
COc1cccc(-c2ccc3c(NC(=O)C4CC4)n[nH]c3n2)c1 [SB-710903],%Inh,[1],0%
same,%Inh,[2],0%
same,%Inh,[3],35%
same,%Inh,[4],0%
same,%Inh,[5],0%
same,%Inh,[6],0%
same,%Inh,[7],0%
same,%Inh,[8],0%
same,%Inh,[9],35%
same,%Inh,[10],44%
Fc1ccc(-c2ncn(C3CCNCC3)c2-c2ccnc(Oc3ccc(-c4ccccc4)cc3)n2)cc1 [SB-245391],%Inh,[1],12%
same,%Inh,[2],53%
same,%Inh,[3],39%
same,%Inh,[4],0%
same,%Inh,[5],18%
same,%Inh,[6],0%
same,%Inh,[7],20%
same,%Inh,[8],18%
same,%Inh,[9],2%
same,%Inh,[10],46%
Cc1cccc(Nc2nc(N[C@H]3CCNC3)ncc2C(N)=O)c1.Cl [GSK2197149],%Inh,[1],3%
same,%Inh,[2],0%
same,%Inh,[3],0%
same,%Inh,[4],58%
same,%Inh,[5],24%
same,%Inh,[6],96.9%
same,%Inh,[7],69%
same,%Inh,[8],0%
same,%Inh,[9],0%
same,%Inh,[10],0%
Nc1ncc(-c2cccnc2)c2scc(-c3ccc4c(c3)CCN4C(=O)Cc3ccccc3)c12 [GSK683281],%Inh,[1],10%
same,%Inh,[2],25%
same,%Inh,[3],70%
same,%Inh,[4],70%
same,%Inh,[5],89%
same,%Inh,[6],16%
same,%Inh,[7],82%
same,%Inh,[8],6%
same,%Inh,[9],0%
same,%Inh,[10],3%
Cn1cc(-c2ccc3c(c2)CCN3C(=O)Cc2cccc(F)c2)c2c(N)ncnc21 [GSK2603358],%Inh,[1],0%
same,%Inh,[2],20%
same,%Inh,[3],95.5%
same,%Inh,[4],47%
same,%Inh,[5],83%
same,%Inh,[6],10%
same,%Inh,[7],50%
same,%Inh,[8],0%
same,%Inh,[9],0%
same,%Inh,[10],3%
COc1cccc(NC(=O)NC2CCN(c3ccnc(Nc4cc(OC)c(OC)c(OC)c4)n3)C2)c1 (centres unmarked) [GSK1379763],%Inh,[1],11%
same,%Inh,[2],75%
same,%Inh,[3],55%
same,%Inh,[4],89%
same,%Inh,[5],13%
same,%Inh,[6],78%
same,%Inh,[7],0%
same,%Inh,[8],0%
same,%Inh,[9],0%
same,%Inh,[10],8%
COC(=O)Nc1nc2ccc(Oc3ccc(NC(=O)Nc4cc(C(F)(F)F)ccc4F)cc3)cc2n1C.Cl [GW692089],%Inh,[1],0%
same,%Inh,[2],0%
same,%Inh,[3],94.1%
same,%Inh,[4],14%
same,%Inh,[5],95%
same,%Inh,[6],0%
same,%Inh,[7],27%
same,%Inh,[8],0%
same,%Inh,[9],0%
same,%Inh,[10],11%
NCCCC(NC(=O)c1cc(Br)c(-c2ccnc3[nH]ccc23)s1)c1ccccc1.O=C(O)C(F)(F)F.O=C(O)C(F)(F)F (centres unmarked) [GSK1287544],%Inh,[1],0%
same,%Inh,[2],74%
same,%Inh,[3],56%
same,%Inh,[4],95.7%
same,%Inh,[5],74%
same,%Inh,[6],97.9%
same,%Inh,[7],0%
same,%Inh,[8],0%
same,%Inh,[9],0%
same,%Inh,[10],21%
CC(=O)Nc1nc2cnc(Nc3cc(NC(=O)c4cccc(C5(C#N)CC5)c4Cl)ccc3C)nc2s1,%Inh,[1],0%
same,%Inh,[2],0%
same,%Inh,[3],26%
same,%Inh,[4],0%
same,%Inh,[5],0%
same,%Inh,[6],0%
same,%Inh,[7],45%
same,%Inh,[8],0%
same,%Inh,[9],0%
same,%Inh,[10],2%
CCCCc1nn2ncccc2c1-c1ccnc(Nc2ccc(N3CCN(C)CC3)cc2)n1 [GW684941],%Inh,[1],16%
same,%Inh,[2],96.7%
same,%Inh,[3],80%
same,%Inh,[4],82%
same,%Inh,[5],69%
same,%Inh,[6],69%
same,%Inh,[7],81%
same,%Inh,[8],0%
same,%Inh,[9],91%
same,%Inh,[10],0%
c1ccc(Oc2ccc(Nc3ccnc4cc(-c5ccc(CNCCN6CCOCC6)o5)ccc34)cc2)nc1 [GW567145],%Inh,[1],0%
same,%Inh,[2],22%
same,%Inh,[3],71%
same,%Inh,[4],9%
same,%Inh,[5],0%
same,%Inh,[6],0%
same,%Inh,[7],86%
same,%Inh,[8],0%
same,%Inh,[9],0%
same,%Inh,[10],14%
COc1cc(Nc2nccc(-c3c(-c4cccc(NC(=O)c5c(F)cccc5F)c4)nn4ccccc34)n2)cc(OC)c1OC [GSK323521],%Inh,[1],4%
same,%Inh,[2],48%
same,%Inh,[3],90.6%
same,%Inh,[4],15%
same,%Inh,[5],80%
same,%Inh,[6],21%
same,%Inh,[7],44%
same,%Inh,[8],0%
same,%Inh,[9],0%
same,%Inh,[10],11%
CN(C)S(=O)(=O)c1cc(-c2ccc3nccc(-c4cccc(S(N)(=O)=O)c4)c3c2)cnc1N [GSK1669921],%Inh,[1],5%
same,%Inh,[2],8%
same,%Inh,[3],0%
same,%Inh,[4],17%
same,%Inh,[5],10%
same,%Inh,[6],22%
same,%Inh,[7],18%
same,%Inh,[8],0%
same,%Inh,[9],0%
same,%Inh,[10],3%
COc1cc(Nc2nccc(-c3c(-c4cccc(NC(=O)c5c(F)cccc5F)c4)nn4ncccc34)n2)cc(OC)c1OC [GSK327238],%Inh,[1],8%
same,%Inh,[2],99.1%
same,%Inh,[3],92.5%
same,%Inh,[4],70%
same,%Inh,[5],91.3%
same,%Inh,[6],7%
same,%Inh,[7],99.6%
same,%Inh,[8],3%
same,%Inh,[9],0%
same,%Inh,[10],0%
O=C(Nc1cccc(-c2nn3ccccc3c2-c2ccnc(Nc3cccc(F)c3)n2)c1)c1c(F)ccc(F)c1Cl [GSK357952],%Inh,[1],6%
same,%Inh,[2],0%
same,%Inh,[3],7%
same,%Inh,[4],66%
same,%Inh,[5],19%
same,%Inh,[6],25%
same,%Inh,[7],97.2%
same,%Inh,[8],0%
same,%Inh,[9],0%
same,%Inh,[10],0%
CCn1c(-c2nonc2N)nc2c(C#CC(C)(C)O)ncc(OCCCCN)c21.O=C(O)C(F)(F)F.O=C(O)C(F)(F)F [GSK507274],%Inh,[1],16%
same,%Inh,[2],0%
same,%Inh,[3],38%
same,%Inh,[4],9%
same,%Inh,[5],0%
same,%Inh,[6],26%
same,%Inh,[7],8%
same,%Inh,[8],14%
same,%Inh,[9],0%
same,%Inh,[10],12%
Cc1ccc(S(=O)(=O)Nc2ccc(Nc3nccc(Nc4cccc5[nH]ncc45)n3)cc2)cc1 [GSK581271],%Inh,[1],0%
same,%Inh,[2],99.8%
same,%Inh,[3],37%
same,%Inh,[4],52%
same,%Inh,[5],0%
same,%Inh,[6],65%
same,%Inh,[7],0%
same,%Inh,[8],0%
same,%Inh,[9],0%
same,%Inh,[10],4%
C[C@@H]1CC[C@@H](C(=O)Nc2ccccc2)CN1c1cc(-c2ccc3c(N)n[nH]c3c2)nc(N)n1 [GSK2286062],%Inh,[1],2%
same,%Inh,[2],4%
same,%Inh,[3],16%
same,%Inh,[4],26%
same,%Inh,[5],0%
same,%Inh,[6],9%
same,%Inh,[7],0%
same,%Inh,[8],0%
same,%Inh,[9],0%
same,%Inh,[10],0%
CCS(=O)(=O)c1ccc(OC)c(Nc2nccc(-c3c(-c4cccc(NC(=O)c5c(F)cccc5F)c4)nn4ncccc34)n2)c1 [GSK326180],%Inh,[1],9%
same,%Inh,[2],15%
same,%Inh,[3],25%
same,%Inh,[4],60%
same,%Inh,[5],9%
same,%Inh,[6],40%
same,%Inh,[7],36%
same,%Inh,[8],0%
same,%Inh,[9],0%
same,%Inh,[10],4%
CN(c1ccc(NC(=O)Nc2cc(C(F)(F)F)ccc2F)cc1)c1ccnc(Nc2ccc(S(N)(=O)=O)cc2)n1 [GW809893],%Inh,[1],17%
same,%Inh,[2],90.7%
same,%Inh,[3],95.7%
same,%Inh,[4],67%
same,%Inh,[5],93.3%
same,%Inh,[6],26%
same,%Inh,[7],96.7%
same,%Inh,[8],28%
same,%Inh,[9],20%
same,%Inh,[10],78%
O=C(Nc1cccc(-c2nn3ccccc3c2-c2ccnc(Nc3cccc(C(F)(F)F)c3)n2)c1)c1c(F)cccc1F [GSK292658],%Inh,[1],2%
same,%Inh,[2],2%
same,%Inh,[3],0%
same,%Inh,[4],49%
same,%Inh,[5],12%
same,%Inh,[6],0%
same,%Inh,[7],94%
same,%Inh,[8],0%
same,%Inh,[9],0%
same,%Inh,[10],22%
Cl.c1ccc(-c2ccc3c(Nc4ccc5[nH]ccc5c4)ccnc3c2)nc1 [GW440138],%Inh,[1],0%
same,%Inh,[2],8%
same,%Inh,[3],0%
same,%Inh,[4],1%
same,%Inh,[5],0%
same,%Inh,[6],2%
same,%Inh,[7],70%
same,%Inh,[8],0%
same,%Inh,[9],5%
same,%Inh,[10],26%

# Reference: article PMC5540273 (PLoS ONE, 2017)
